# Only some compounds are listed: those with a hit (about 21% of all), similar ones and a draw of the others.
# DT40 TDP1 no CPT = qHTS for Inhibitors of human tyrosyl-DNA phosphodiesterase 1 (TDP1): qHTS in cells in absence of CPT | 420,000 compounds, 15% hits | Potency, µM (series often up to 46.2 µM), for inactives: top-dose activity change, negative = growth inhibition, hits mostly inhibitors | DT40 Tdp1-/- hTDP1 cells, no CPT, ATP luminescence, 48 h | AID 686978, 2013; further: potency means the concentration at half of the fitted maximal effect; on the % scale 0 is the no-effect control and ±100 the full control effect; nearly all actives have a fitted effect of over 55% in size
#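 Cells were dispensed at 400 per well, compounds added by pin tool, plates incubated ≥48 hr at 37 °C, then CellTiter-Glo added for 30 min at room temperature before luminescence reading. Line: DT40 Tdp1-/- complemented with hTDP1; camptothecin omitted.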
# D3 ag = qHTS of D3 Dopamine Receptor Agonist: qHTS. D(3) dopamine receptor (Homo sapiens), P35462. D3R DiscoveRx beta-arrestin cells, luminescence, 90 min. max activation, %. 410,000 compounds, 0.58% hits. AID 652048, 2013; in the data active means max activation above about 30%; further: 0% is about no effect
# Target sequence (P35462 whole entry, looked up): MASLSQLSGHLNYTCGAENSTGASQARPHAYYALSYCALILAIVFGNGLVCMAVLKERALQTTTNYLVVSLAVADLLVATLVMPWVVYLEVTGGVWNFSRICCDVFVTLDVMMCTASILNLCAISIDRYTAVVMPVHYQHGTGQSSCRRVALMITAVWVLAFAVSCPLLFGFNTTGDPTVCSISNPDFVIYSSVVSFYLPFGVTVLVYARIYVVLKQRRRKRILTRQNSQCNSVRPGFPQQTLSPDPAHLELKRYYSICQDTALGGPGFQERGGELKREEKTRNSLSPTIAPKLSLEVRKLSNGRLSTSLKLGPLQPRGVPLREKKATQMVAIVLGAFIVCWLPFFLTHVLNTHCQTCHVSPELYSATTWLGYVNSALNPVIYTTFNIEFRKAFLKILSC
#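 Agonist mode: compounds and dopamine controls were applied to plated cells for 90 min at 37 degrees C after an overnight attachment at 1500 cells/well. Luminescent read-out followed 30 - 60 minutes at room temperature with DiscoveRx detection reagent.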
# ClpP mod = qHTS Assay for Activators of ClpP. 340,000 compounds, 1.9% hits. purified B. subtilis ClpP, FRET peptide cleavage, 20 min. Potency, µM (doses to about 57.5 µM), for inactives: top-dose activity change, negative = active. AID 651965, 2013; active means well fitted falling curve with a large enough effect; inconclusive means small, poorly fitted or top-dose-only effect; inactive means no such curve, though single readings can be large or run the other way; further: potency means the concentration at half of the fitted maximal effect; the source files actives as falling curves though it sought activators and does not explain the sign; nearly all actives have a fitted effect of over 65% in size
#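 ClpP 10 microg/mL final, pH 8 Tris/KCl buffer with BSA, glycerol, Tween-20; compound pinned in; FRET-FV substrate; RT 20 min; Ex320/Em430; ΔFRET vs ADEP 5.8 microM, DMSO, no enzyme.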
# DRD3 antagonist = qHTS of D3 Dopamine Receptor Antagonist: qHTS | D3R cells, DiscoveRx beta-arrestin luminescence, antagonist mode; hits give low values | max response, negative = inhibition, % | 360,000 compounds, 2.5% hits; in the data active means max response below about -50%; inconclusive means no clear call, values can overlap the other calls; further: on the % scale 0 is the no-effect control and ±100 the full control effect
#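 Cells expressing the human receptor were seeded at 1500 cells/well, incubated overnight at 37 degrees C in 5% CO2, then exposed to library compounds with dopamine controls for 90 minutes at 37 degrees C before luminescent detection.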
# IL-1B inflam inh = qHTS for Inhibitors of Inflammasome Signaling: IL-1-beta AlphaLISA Primary Screen. THP-1 LPS/ATP IL-1B secretion, AlphaLISA, 16 h; hits give low values. activity change, % at 57.5 µM. 360,000 compounds, 4.7% hits. AID 743279, 2014; in the data active means activity change below about -50%; inconclusive means mostly about -30% to -49%; further: on the % scale 0 is the no-effect control and ±100 the full control effect
#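 Secreted IL-1B measured by AlphaLISA bead assay after 16 h compound exposure of THP-1 cells; compounds (final up to 57.5 uM) added 1 h before LPS (250 ng/mL) and ATP (1.25 mM) stimulation; lower signal means less secretion.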
# TDP1 cell CPT = qHTS for Inhibitors of human tyrosyl-DNA phosphodiesterase 1 (TDP1): qHTS in cells in presence of CPT; chicken DT40 Tdp1-/-;hTDP1 cells + 20 nM CPT, ATP luminescence, 48 h; Potency, µM (highest dose often 46.2 µM), for the others: at the highest dose activity change, negative = growth inhibition, usual class: inhibitors; 420,000 compounds, 12% hits; further: potency means the concentration at half of the fitted maximal effect; on the % scale 0 is the no-effect control and ±100 the full control effect; nearly all actives have a fitted effect of over 55% in size
#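 Chicken DT40 Tdp1-/- cells stably complemented with human TDP1 were seeded at 400 cells/well in medium containing 20 nM camptothecin, exposed to pin-transferred compounds, and grown at 37 °C for at least 48 hr. Viability was read as ATP luminescence.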
# Active calls of the source: *; ? = inconclusive; / = no result shown. Unless noted, the call rests on the fitted dose curve; in most records, active means well fitted inhibition curve with a large enough effect; inconclusive means small, poorly fitted or top-dose-only effect; inactive means flat fitted curve, though single readings scatter.
SMILES,DT40 TDP1 no CPT,D3 ag,ClpP mod,DRD3 antagonist,IL-1B inflam inh,TDP1 cell CPT
Cc1ccc(CN2CCN(CC(=O)N/N=C/c3ccccc3F)CC2)cc1,1.4%,-9.8,0.0%,-22.8,?,-1.1%
COc1cc(/C=C(/C(=O)c2cccs2)c2nc3ccccc3[nH]2)ccc1O,18.4µM*,-28.4,-1.9%,-19.3,-106.3*,?
Cc1ccc2cc(/C=C3\N=C(c4ccccc4)OC3=O)c(N3CCOCC3)nc2c1,18.4µM*,-1.8,-7.1%,-1.8,15.1,?
O=C(Nc1ccn(Cc2ccc(Cl)cc2)n1)c1ccc2c(c1)OCO2,-6.8%,3.0,-0.5%,8.3,33.6,-21.9%
O=S1(=O)CC(N2CCCC2)CN1Cc1cn(Cc2cccc(Cl)c2)nn1 (stereo not drawn),-15.7%,5.5,1.4%,-21.5,1.9,4.0%
O=S(=O)(NC1CC1)c1ccc(S(=O)(=O)N2CCCC3(CCCCC3)C2)cc1,?,7.3,1.9%,4.7,3.1,13µM*
CCOc1ccc(N(CC)C(=O)Cn2cnc3sc(C)c(S(=O)(=O)N4CCN(c5ncccn5)CC4)c3c2=O)cc1,9.2µM*,1.6,-1.5%,/,/,13µM*
CC(C)C[C@@H](CN=[N+]=[N-])N1CCN(C)CCC1=O,-10.4%,-18.1,-4.6%,5.1,4.8,0.2%
O=C(CNC(=O)c1ccc(Br)o1)Nc1cccc(S(=O)(=O)N2CCCC2)c1,-19.3%,-2.1,/,0.0,61.5,-5.8%
O=C(CNC(=O)c1cccc(F)c1)N/N=C/c1cc(Br)ccc1OC(=O)/C=C/c1ccco1,3.66µM*,-7.3,-6.7%,-24.9,191.5,7.31µM*
COc1cc(=O)n2c(c1C(=O)NC(C)c1ccco1)CCN(C(=O)c1[nH]c(C)cc1C)CC2 (stereo not drawn),0.1%,/,/,/,/,3.4%
CC1CCN(CC[S-])CC1.O.O.[Cl][Pt],1.58µM*,/,-3.2%,/,/,1.26µM*
COc1ccc(NC(=O)C2=C(C)Nc3nc(SCc4ccccc4C)nn3C2c2cc(OC)c(O)c(OC)c2)cc1 (stereo not drawn),-0.7%,6.3,-1.4%,/,/,-2.4%
COc1cccc2c(=O)c(C(=O)NCc3cccs3)c[nH]c12,6.51µM*,-3.9,?,-19.6,1.8,-12.5%
C=CCN1C(=O)C(CC(=O)O)S/C1=N/N=C/c1ccc(N(CC)CC)cc1 (stereo not drawn),?,-1.8,4.2%,-19.9,-4.5,-11.6%
CCCc1c(C(=O)N/N=C(\C)c2ccc(CC(C)C)cc2)nnn1-c1nonc1N,6.51µM*,-6.2,-4.6%,-9.9,4.5,11.6µM*
CC(C)[C@H](NS(=O)(=O)c1cccc(Cl)c1)C(=O)OCC(=O)N1CCN(c2ccccc2)CC1,25.9µM*,4.4,1.4%,0.8,-11.0,23.1µM*
CC1CCN(CCc2nc3cc(NC(=O)COc4ccccc4)ccc3n2C)CC1,7.1%,-15.0,-5.4%,-70.6*,-9.4,?
CCOC(=O)c1sc(NC(=O)Nc2ccccc2)cc1C,25.9µM*,-3.5,-15.8%,-5.4,-117.5*,23.1µM*
CCCCn1c(N)c(N(CCC(C)C)C(=O)C2CC(=O)N(c3ccc(OC)cc3OC)C2)c(=O)[nH]c1=O (stereo not drawn),-17.5%,6.2,-1.1%,7.9,10.8,-2.4%
O=C(Nc1ccccc1)OC1CCC2CC1CCC2OC(=O)Nc1ccccc1 (stereo not drawn),11.6µM*,-0.9,5.9%,-2.3,?,13µM*
CCOc1ccc(-c2cccc(NS(=O)(=O)c3ccc([N+](=O)[O-])cc3)c2)nn1,-6.0%,-1.1,0.9%,-6.1,9.3,?
CCCn1nnc(NC(=S)NC(=O)/C=C/c2ccc(Cl)cc2)n1,-5.9%,-7.9,/,7.2,16.8,-6.6%
